Measurements taken from PubChem BioAssay AID2501 (Southern Research Specialized Biocontainment Screening …, 2010).
The campaign covered roughly 2,200 compounds. About 1,200 (55%) were called active. The limit is not given here; nearly all actives have IC50 up to about 92 µM. The set was probably picked from earlier hits. The list shows a part of the results.

assay: counter assay for TAg ATPase ADP read-out – biochemical, ADP-Hunter, fluorescence, counter-screen (AID 2501); settings: series mostly up to 100 µM; inhibition: at the top concentration;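 also: purified T antigen ATPase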;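 as to inhibition: 0% = enzyme with vehicle and 100% = reference inhibitor wells; higher means more inhibition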

Row | SMILES | IC50 | inhibition
1 | O=C1NC(=O)C(=Cc2ccc(OCCOc3ccc([N+](=O)[O-])cc3)cc2)C(=O)N1 |  | -3.74% (inactive)
2 | COc1ccc(CN2C(=O)NC(=O)/C(=C/c3ccoc3)C2=O)cc1 |  | 8.61% (inactive)
3 | CCOC(=O)CSCCOc1ccc(C=C2C(=O)NC(=O)NC2=O)cc1OC |  | -17.2% (inactive)
4 | CCOc1ccccc1N1C(=O)NC(=O)/C(=C/c2ccc3c4c(cccc24)CC3)C1=O |  | 5.91% (inactive)
5 | O=C1NC(=O)C(=Cc2ccc(-c3cc(Cl)ccc3[N+](=O)[O-])o2)C(=O)N1 |  | 2.85% (inactive)
6 | COc1cccc(-n2c(/C=C/c3ccc(O)c(O)c3)nc3ccccc3c2=O)c1 | 7 µM (active) | 
7 | CCOc1ccc(N2C(=O)NC(=O)/C(=C\c3ccccc3[N+](=O)[O-])C2=O)cc1 |  | 19.3% (inactive)
8 | CN(C)c1ccc(NC(=O)CN2C(=O)CN=C(c3ccccc3)c3ccccc32)cc1 | 9.96 µM (active) | 
9 | CN1CCc2cc(O)cc3c2[C@H]1Cc1ccc(O)c(O)c1-3 |  | -56.5% (inactive)
10 | O=C1NC(=O)N(CCc2ccc(F)cc2)C(=O)/C1=C/c1ccco1 |  | 11.4% (inactive)
11 | Cc1ccc(N2C(=O)NC(=O)/C(=C/c3ccc(-c4ccc(C(=O)O)c(Cl)c4)o3)C2=O)cc1 |  | 3.2% (inactive)
12 | O=C1NC(=O)N(c2ccccc2)C(=O)/C1=C/c1ccc([N+](=O)[O-])s1 |  | 6.79% (inactive)
13 | O=c1cc(-c2ccc(O)c(O)c2)oc2c(C3O[C@H](CO)[C@@H](O)[C@H](O)[C@H]3O)c(O)cc(O)c12 (some centres not stated) | 4.81 µM (active) | 
14 | CCC(C)N1C(=O)NC(=O)C2(Cc3c(ccc4ccccc34)N(C)C2)C1=O (configuration not stated) | 23.3 µM (active) | 
15 | O=C1NC(=O)N(c2ccccc2)C(=O)/C1=C\c1ccc2c3c(cccc13)CC2 |  | 2.57% (inactive)
16 | O=C1NC(=O)N(c2ccccc2)C(=O)/C1=C\C=C\c1ccccc1 |  | 24% (inactive)
17 | CN1C(=O)NC(=O)/C(=C/c2ccc([N+](=O)[O-])o2)C1=O |  | 6.64% (inactive)
18 | Cc1ccccc1-n1c(O)c(C=Nc2ccc(N(C)C)cc2)c(=O)[nH]c1=O | 5.9 µM (active) | 
19 | O=C1NC(=O)N(c2ccccc2)C(=O)/C1=C\c1ccc([N+](=O)[O-])s1 |  | 18.4% (inactive)
20 | Cc1ccc(N2C(=O)NC(=O)/C(=C\C=C\c3ccco3)C2=O)cc1C |  | 29.6% (inactive)
21 | NC(N)=Nc1ccc2[nH]c3c(c2c1)C[C@@]1(O)[C@H]2Cc4ccc(O)c5c4[C@@]1(CCN2CC1CC1)[C@H]3O5 |  | 7.88% (inactive)

Row | SMILES | IC50 | inhibition
22 | CCCNC(=O)N1C2CCC1CC(O)(c1cccnc1)C2 (configuration not stated) |  | -23% (inactive)
23 | O=C1NC(=O)C(=Cc2csc3ccccc23)C(=O)N1 |  | 4.76% (inactive)
24 | O=C1NC(=S)NC(=O)C1=Cc1ccc2c(c1)CCN2CCCCl |  | 8.61% (inactive)
25 | CCN1CCN(c2ccc(N)cc2C)CC1 | 4 µM (active) | 
26 | COc1ccc(N2C(=O)/C(=C/c3ccc(C)o3)C(=O)NC2=S)c(OC)c1 |  | -2.21% (inactive)
27 | O=c1c2ccccc2[se]n1-c1ccccc1 | 10.9 µM (active) | 
28 | O=c1cc(-c2ccc(O)c(O)c2)oc2cc(O)cc(O)c12 | 8.07 µM (active) | 
29 | Cc1nc2cc([N+](=O)[O-])ccc2c(=O)n1-c1ccc(Br)cc1 |  | -52.8% (inactive)
30 | O=C1NC(=O)N(c2ccc(Br)cc2)C(=O)/C1=C/c1ccsc1 |  | -9.71% (inactive)
31 | O=c1[nH]sc2cc(F)ccc12 |  | 7.46% (inactive)
32 | NS(=O)(=O)c1ccc(-c2ccc(C=C3C(=O)NC(=S)NC3=O)o2)cc1 |  | -13.7% (inactive)
33 | C=CCN1C(=O)/C(=C/c2cc(C)n(-c3cccnc3)c2C)C(=O)NC1=S |  | -0.68% (inactive)
34 | COc1ccc(-n2c(/C=C/c3ccc(O)c(O)c3)nc3ccccc3c2=O)cc1 | 24.2 µM (active) | 
35 | CN1C(=O)/C(=C/C=C/c2ccco2)C(=O)NC1=S |  | 0.73% (inactive)
36 | Cc1ccccc1-n1c(C)cc(/C=C2/C(=O)NC(=O)N(Cc3ccco3)C2=O)c1C |  | 12.9% (inactive)
37 | CCN1C(=O)C(=C/C=C/c2ccco2)C(=O)N(CC)C1=S |  | -52.2% (inactive)
38 | CCN1C(=O)/C(=C\c2ccc([N+](=O)[O-])s2)C(=O)NC1=S |  | 28.9% (inactive)
39 | COc1ccc(/C=C2/C(=O)NC(=O)N(Cc3ccco3)C2=O)cc1 |  | 9.99% (inactive)
40 | Cc1ccc(/C=C2\C(=O)NC(=S)N(c3cccc(F)c3)C2=O)o1 | inactive | 
41 | CC1CN=C(Nc2ccc(N(C)C)cc2)S1 (configuration not stated) | 7.09 µM (active) | 
42 | O=C(O)CCC(=O)NCCC1=c2ccccc2=N/C1=C\c1c(O)n(Cc2ccc(F)cc2)c(=S)[nH]c1=O |  | -17.4% (inactive)

Row | SMILES | IC50 | inhibition
43 | COP(=S)(OC)SCN1C(=O)c2ccccc2C1=O |  | 1.36% (inactive)
44 | O=c1[nH]c(=S)n(-c2ccccc2F)c(O)c1C=Nc1ccc(N2CCOCC2)cc1 | 5.34 µM (active) | 
45 | Cc1cc(C=C2C(=O)N(C)C(=S)N(C)C2=O)c(C)n1-c1ccncc1 |  | 1.6% (inactive)
46 | CCOc1cccc(OCC)c2c(C)[n+](CC3CCCO3)c(C)c1-2 (configuration not stated) |  | -27.2% (inactive)
47 | COc1cc2c(ccc3cc(OC)c(OC)c(O)c32)cc1O | 39.6 µM (active) | 
48 | COc1ccc(CN2C(=O)NC(=O)/C(=C/c3ccc([N+](=O)[O-])o3)C2=O)cc1 |  | 26.2% (inactive)
49 | Oc1cc2c(cc1O)[C@H]1c3ccccc3CN[C@@H]1CC2 |  | -74.2% (inactive)
50 | C=C1C(=O)O[C@H]2[C@H]1[C@H](OC(=O)CC(=O)O[C@@H]1C[C@@H](C)[C@@H]3C=CC(=O)[C@@]3(C)[C@H]3OC(=O)C(=C)[C@H]13)C[C@@H](C)[C@H]1C=CC(=O)[C@]12C |  | -28.2% (inactive)
51 | CCc1c(C)nc(N)nc1N1N=C1SC(C(C)=O)C(C)=O |  | 9.54% (inactive)
52 | NS(=O)(=O)c1ccc(-c2ccc(C=C3C(=O)NC(=O)NC3=O)o2)cc1 |  | 14% (inactive)
53 | Cc1ccc2c(c1)=C/C(=C\c1c(O)[nH]c(=O)[nH]c1=O)C(=O)N=2 |  | 1.86% (inactive)
54 | CN(c1ccc(OCC(=O)N2CCN(C/C=C/c3ccccc3)CC2)cc1)S(=O)(=O)c1cccs1 |  | 28.9% (inactive)
55 | O=C1NC(=O)N(Cc2ccco2)C(=O)/C1=C/c1cccn1CCOc1ccccc1Cl |  | -6.99% (inactive)
56 | C[C@]12CC[C@@H]3c4ccc(O)c(O)c4CC[C@H]3[C@@H]1CC[C@@H]2O |  | -196% (inactive)
57 | CCCN1CCc2cc(O)cc3c2[C@H]1Cc1ccc(O)c(O)c1-3 |  | -61.6% (inactive)
58 | O=C1NC(=S)NC(=O)C1=Cc1cccn1-c1ccc(O)cc1 |  | 20.7% [at 50 µM] (inactive)
59 | C[CH2][Hg][S]c1ccccc1C(=O)O |  | 16.9% [at 50 µM] (inactive)
60 | CN1CCN(/N=C/c2c[nH]c3ccccc23)CC1 | 6.59 µM (active) | 
61 | O=C1NC(=O)C(=Cc2ccccc2OCCOc2ccc([N+](=O)[O-])cc2)C(=O)N1 |  | 21.8% (inactive)
62 | CCOc1cc(-c2ccc(N)c(OCC)c2)ccc1N | 1.03 µM (active) | 
